{
  "source": "paper PMC7819943",
  "about": "“Rice protein-binding microarrays: a tool to detect cis-acting elements near promoter regions in rice”",
  "note": "Whole data set: some 68,000 sequences, median “fluorescence intensity (a.u.)” near 9,100, cut for the highest 2% near 16,000. The list comes from a sample in which the highest values are over-represented; it also holds similar and randomly drawn sequences.",
  "data": [
    {"biological_target": "OsWRKY34 (Oryza sativa, UniProt Q0JBA9 1-250)", "sequence (Q0JBA9 entry or part of it)": "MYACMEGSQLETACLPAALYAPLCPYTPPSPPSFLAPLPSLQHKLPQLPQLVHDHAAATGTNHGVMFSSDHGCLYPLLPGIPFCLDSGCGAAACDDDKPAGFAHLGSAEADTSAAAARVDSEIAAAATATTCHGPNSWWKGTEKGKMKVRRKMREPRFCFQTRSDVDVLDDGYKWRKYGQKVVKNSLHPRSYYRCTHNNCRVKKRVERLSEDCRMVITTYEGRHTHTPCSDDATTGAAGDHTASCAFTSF", "experiment": "protein-binding microarray (RPBM); PBS, 2% BSA, 51.3 ng/ul salmon testes DNA, 50 uM zinc acetate, 200 nM TF, 25 C, 1 h; high values mean tight binding", "conditions": "protein: recombinant; tags: N-terminal polyhistidine and DsRed monomer fusion (pET32a); label: CyDye5-dUTP incorporated in the synthesized complementary strand; 3' TTTTT single-stranded linker to array surface; dsDNA, one strand shown", "in_short": "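The binding signal is fluorescence intensity per array feature (arbitrary units). Readings came from an Axon 4000B scanner after a washed, 2% BSA-blocked, double-stranded custom Agilent array had been incubated for 1 h at 25 °C with 200 nM protein and 50 µM zinc acetate. The protein was a Ni–NTA-purified transcription factor fused N-terminally to polyhistidine and DsRed, expressed in E. coli BL21-CodonPlus.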", "values": [
      {"sequence": "TGGTGGAGAAGCTAATGAAGAGGGTGTTTTGTTGACTATGCGGAGTCACCTAGTGCAG", "binding signal": "8500 fluorescence intensity (a.u.)"},
      {"sequence": "CTTGCACGCGACGGCCTGGCATTTGTGTACGGCACCGCCCCGGAGTCACCTAGTGCAG", "binding signal": "8030 fluorescence intensity (a.u.)"},
      {"sequence": "GCCGGCCTGGGAGGCCGAAGGTTGGGGATGACAGGTGGGGCGGAGTCACCTAGTGCAG", "binding signal": "8920 fluorescence intensity (a.u.)"},
      {"sequence": "AATGAAAAATGGGGATGGGATTGGGATTGAGAAATGAATGCGGAGTCACCTAGTGCAG", "binding signal": "9280 fluorescence intensity (a.u.)"},
      {"sequence": "GCTGGAGGGGCTGGGGTATGTTCTTTTTGTATATGACGTTCGGAGTCACCTAGTGCAG", "binding signal": "20300 fluorescence intensity (a.u.)"},
      {"sequence": "TGGTTCGCTCGGTGGGTGGTGGTGGTTCTGTGAGCCCGCGCGGAGTCACCTAGTGCAG", "binding signal": "18400 fluorescence intensity (a.u.)"},
      {"sequence": "TCTGGTTGATTGATCGATTTGGGGAATTGGGGATCTAGCTCGGAGTCACCTAGTGCAG", "binding signal": "12000 fluorescence intensity (a.u.)"},
      {"sequence": "TTCTCACATGTTTGACCATTCGTCTTATTAAAAATTTTATCGGAGTCACCTAGTGCAG", "binding signal": "11100 fluorescence intensity (a.u.)"},
      {"sequence": "GTCGGGCGGGAGCGGTGCAGGGTGGAGGAGGTGGGCGGGGCGGAGTCACCTAGTGCAG", "binding signal": "22900 fluorescence intensity (a.u.)"},
      {"sequence": "TTTGTTTGGTAAAATTTTTGGTGGGGATTGGAGTTGGAAACGGAGTCACCTAGTGCAG", "binding signal": "9440 fluorescence intensity (a.u.)"},
      {"sequence": "GTGTTGTGTTTATTTTTTTATAATATCCATGATTGTAATCCGGAGTCACCTAGTGCAG", "binding signal": "9640 fluorescence intensity (a.u.)"},
      {"sequence": "TATTTGGTTTTGTAGGGGTTGGTTTGGGAAAATTGGAAAGCGGAGTCACCTAGTGCAG", "binding signal": "16400 fluorescence intensity (a.u.)"},
      {"sequence": "TACTAATTTCCTTCGCACATCCAGCAATCAGATATCCTGACGGAGTCACCTAGTGCAG", "binding signal": "9760 fluorescence intensity (a.u.)"},
      {"sequence": "GGGCCTAGTTTTTCCAGGTAAAGTTGACCAAAAGTCTTCACGGAGTCACCTAGTGCAG", "binding signal": "8890 fluorescence intensity (a.u.)"},
      {"sequence": "CGGTGGTGGTGGATGCTGGCGCTGGCGGTGGGCGCGAGCTCGGAGTCACCTAGTGCAG", "binding signal": "10100 fluorescence intensity (a.u.)"},
      {"sequence": "GAGGCCGGGGTCGGGGCGAGCGAGGCGAGAGGGGAGGAGGCGGAGTCACCTAGTGCAG", "binding signal": "8910 fluorescence intensity (a.u.)"},
      {"sequence": "ACGTATTTGTGAGGGGATTTGGTACCATTACATCTGTTTTCGGAGTCACCTAGTGCAG", "binding signal": "8192 fluorescence intensity (a.u.)"},
      {"sequence": "ATGTTGTCGTGTATCATTTGTTTTTCTTATGTTATTTTCTCGGAGTCACCTAGTGCAG", "binding signal": "10700 fluorescence intensity (a.u.)"},
      {"sequence": "AAAATAGGCCAATAGGGTGTTGAGAGAAAAGGAGATATATCGGAGTCACCTAGTGCAG", "binding signal": "17500 fluorescence intensity (a.u.)"},
      {"sequence": "CATTTGTGGTTTGTACATATTTATATAAGTTATTATAAATCGGAGTCACCTAGTGCAG", "binding signal": "9060 fluorescence intensity (a.u.)"},
      {"sequence": "TGTGGTGCGTCTCCTCGTGCAGTTTTTGCCCTTGATTTGACGGAGTCACCTAGTGCAG", "binding signal": "11800 fluorescence intensity (a.u.)"},
      {"sequence": "GCTTTGTTCTGATTCCTTCACAGTTATTTGATATTTTCCTCGGAGTCACCTAGTGCAG", "binding signal": "8710 fluorescence intensity (a.u.)"},
      {"sequence": "GCGAACTCCGAGCGCGGAGGTTGAGGCGGCGGCGAGCGTGCGGAGTCACCTAGTGCAG", "binding signal": "9820 fluorescence intensity (a.u.)"},
      {"sequence": "GACGGGCGGCGGTGGGGCTGACGCGGGCGACGGAGGGGCTCGGAGTCACCTAGTGCAG", "binding signal": "11500 fluorescence intensity (a.u.)"},
      {"sequence": "GGAGGGCGGGCTGTTATATTCTTCACACCTTGCATGTAAGCGGAGTCACCTAGTGCAG", "binding signal": "18700 fluorescence intensity (a.u.)"},
      {"sequence": "CTACTTTACCAGCTCATCTATCACATCTTAACTGTATTTTCGGAGTCACCTAGTGCAG", "binding signal": "10300 fluorescence intensity (a.u.)"},
      {"sequence": "TCTTTTGCTTCTGTTCTGCACCGGTCTCTCTGATGGATGTCGGAGTCACCTAGTGCAG", "binding signal": "9680 fluorescence intensity (a.u.)"},
      {"sequence": "TTGCTCGTATTTTCTCCCCAAAGTCATCAACTTTGATGCTCGGAGTCACCTAGTGCAG", "binding signal": "19000 fluorescence intensity (a.u.)"},
      {"sequence": "CATATCAGTGGTTAACTGTGCTGTCTCAGTTGATCTCCCGCGGAGTCACCTAGTGCAG", "binding signal": "8360 fluorescence intensity (a.u.)"},
      {"sequence": "GTTTTTTAATAGATAACGCCGTTGACTTTTTTTCACATGTCGGAGTCACCTAGTGCAG", "binding signal": "21500 fluorescence intensity (a.u.)"},
      {"sequence": "TCTCGCTCCTCATGCTCCTCTCCCGGCGGCGACGCTATGCCGGAGTCACCTAGTGCAG", "binding signal": "8080 fluorescence intensity (a.u.)"},
      {"sequence": "CTGTCCTCTATCGATTGTTCTGACTTGGGTCACCATGTAACGGAGTCACCTAGTGCAG", "binding signal": "8990 fluorescence intensity (a.u.)"},
      {"sequence": "TTTCCCACGTTTTGTCATTTTTTCAGCTATATATTAATTTCGGAGTCACCTAGTGCAG", "binding signal": "12000 fluorescence intensity (a.u.)"},
      {"sequence": "TTATTTACAAACGAGTTCCATTTTTTTCTACGGTGATCGGCGGAGTCACCTAGTGCAG", "binding signal": "8120 fluorescence intensity (a.u.)"},
      {"sequence": "TGGCCGCGGCTGCTGCTGAGTGTGGTGGTGGTGGGAGGCACGGAGTCACCTAGTGCAG", "binding signal": "8880 fluorescence intensity (a.u.)"},
      {"sequence": "GACTCGGCGGCCTCTGCTCCTCCGCTCGTTCCTCTCCCGACGGAGTCACCTAGTGCAG", "binding signal": "11100 fluorescence intensity (a.u.)"},
      {"sequence": "CCTGATCGCCTCCTCCGCCACCGCCGTGTTCGATTCGTCTCGGAGTCACCTAGTGCAG", "binding signal": "9670 fluorescence intensity (a.u.)"},
      {"sequence": "TCTCGCTCGTTTTACCGCAGCATTTTGTTGTTGCTCTAGCCGGAGTCACCTAGTGCAG", "binding signal": "8620 fluorescence intensity (a.u.)"},
      {"sequence": "AAGTTATAAGATGTTTTGACTTTGGTCAAAGTCAAACTGCCGGAGTCACCTAGTGCAG", "binding signal": "14600 fluorescence intensity (a.u.)"},
      {"sequence": "GTGTCATTCTCCTCACACGCCGGTCTCCATGAGCGAGTTTCGGAGTCACCTAGTGCAG", "binding signal": "8110 fluorescence intensity (a.u.)"},
      {"sequence": "AGGGAGGCGTAGGTTGTGGTCGTTGTTGCGGTTTGGAGTTCGGAGTCACCTAGTGCAG", "binding signal": "8250 fluorescence intensity (a.u.)"},
      {"sequence": "TCCACCATTGACCAATGCCACGTCCTGCCAAATCCTCCTCCGGAGTCACCTAGTGCAG", "binding signal": "10700 fluorescence intensity (a.u.)"},
      {"sequence": "ACCACTCCACGCGCCTATATCACCACACGTCACGCTTCCACGGAGTCACCTAGTGCAG", "binding signal": "16700 fluorescence intensity (a.u.)"}
    ]}
  ]
}
